KDM5B inh – inhibitors of human KDM5B histone demethylase | Q9UGL1 | KDM5B demethylase, FDH-coupled NADH fluorescence (FDH is formaldehyde dehydrogenase) | Potency, µM (series often up to 57.7 µM), most hits filed as inhibitors | hit rate 2.6% among 220,000 | AID 1347165; active means well fitted inhibition curve with a large enough effect; further: nearly all actives have a fitted effect of over 70% in size
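KDM5BΔAP (200 nM final) in 50 mM HEPES pH 7.5, 0.01% Tween-20 was preincubated 10 min at RT with compound over a concentration range. Substrate mix (H3K4me3 12.5 µM, α-KG 25 µM, Fe²⁺, ascorbate, NAD⁺, FDH) was added, and NADH fluorescence change over 30 min gave dose-response curves.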
Each line names hits and unclear results; the compound was inactive in the other large screens. Only a selection was taken, and hits are over-represented in it overall.

COc1ccc(NC(=O)CCSc2nnc3scc(-c4ccccc4)n23)cc1	none
O=C1NC2(CCCN(Cc3ccc(F)cc3)C2)COc2ccccc21 (stereo not given)	KDM5B inh 25µM
COC(=O)[C@@H]1Cc2c([nH]c3ccccc23)[C@H]2C[C@H](NC[C@H]3CCCO3)C[C@@H](c3ccccc3F)N21	KDM5B inh 28.2µM
CCN(CC)S(=O)(=O)c1cccc(C(=O)OCc2nc3ccccc3o2)c1	none
CCCCNC(=O)c1cccc2c1CCN2S(=O)(=O)c1ccc(C)cc1	none
Cc1cc(N2CCN(C(C(=O)O)c3c[nH]c4cc(Cl)ccc34)CC2)nc2ccccc12 (stereo not given)	none
Cc1ccc(NC(=O)c2cc3c(N(C)Cc4ccccc4)nc(C)cn3n2)c(F)c1	KDM5B inh 10µM
CCOc1cc(=O)n2c(c1C(=O)NCCCN1CCCc3ccccc31)CCCCC2	KDM5B inh 11.2µM
CNC1CCc2nn(CC3CC3)c(=O)n2CC1 (stereo not given)	none
CC(=O)c1cccc(NC(=O)CN2CCN(CCc3ccccc3)CC2)c1	none
Cc1cc(-c2nc(C3CCOC3)no2)c2ccccc2n1 (stereo not given)	KDM5B inh 28µM
COc1ccc(Oc2coc3cc(OCC#N)ccc3c2=O)cc1	none
COc1ccc(C(=O)N[C@@H]2CCC[C@@H]2C(=O)NCc2ccc(C)c(C)c2)cc1	none
CN(C)S(=O)(=O)c1ccc(Cl)c2ccccc12	none
O=C(CSc1nc2ccccc2o1)N(Cc1ccccc1)Cc1ccco1	none
Cc1cnn(CCC(=O)NC2CCN(c3ccc(=O)n(C)n3)CC2)c1	none
Cc1cc(C(=O)NCC#Cc2cccc(C(F)(F)F)c2)c2ccccc2n1	none
CCC[n+]1c(NCc2cc(Br)cc(Br)c2[O-])[nH]c2ccccc21	none
O=C(NC1CCCCC1)c1ccc(N2CC3CC(C2)[C@H]2CCCC(=O)N2C3)nc1 (stereo not given in full)	none
Cc1ccc(C#CC(CC(=O)c2ccccc2)CC(=O)c2ccccc2)cc1	none
CC(C)S(=O)(=O)CC(=O)O	none
Cc1cc(C)cc(NC2=N[C@H]3[C@@H](O)[C@H](O)C[C@H](C(=O)NCCN4CCCCC4)[C@H]3S2)c1	none
Cc1cccc(S(=O)Cc2ccc(C(=O)N3CCN(c4cccc(Cl)c4)CC3)o2)c1 (stereo not given)	none
CN1CCN(S(=O)(=O)c2ccc(N(C)CCOc3cccc(Cl)c3)nc2)CC1	none
CNC(=O)c1cnn2cc(C)ccc12	KDM5B inh 32µM
COc1ccc(NC(=O)N2CCCC(Cn3c(C4CC4)nc4cccnc43)C2)cc1Cl (stereo not given)	none
COc1cccc(-c2nn(-c3ccccc3)cc2C(=O)NCC(C)(C)N2CCOCC2)c1	none
CC(=O)Nc1cc(-c2cc(C(=O)NCc3cc(C)on3)c3c(c2)N(C)CCO3)ccn1	none
CC(C)NC(=O)CN(C)CC(O)COc1cccc(Br)c1 (stereo not given)	none
CCC(=O)N1Cc2ccccc2CC2(CCN(Cc3ccccc3)C2)C1 (stereo not given)	none
CCCCN(C)S(=O)(=O)NC1CCN(c2ncccn2)CC1	none
O=C(c1ccc(F)c(F)c1)c1cc2ccccc2o1	none
Cc1cncc(NC(=O)CC2COc3ccc(C(=O)N(C)C)cc3N2C)c1 (stereo not given)	none
Cn1cc(CC(=O)N2CCCc3ncc(C(=O)N4CCC(c5ccccc5)CC4)cc32)c2ccccc21	none
O=C(NCc1ccccc1)c1cc(Sc2cccc(Cl)c2)nc2ccccc12	none
CN(C)C[C@@H]1CN(Cc2ccccc2)C[C@H]1NC(=O)c1ccncc1	none
Cc1cccc(=O)n1CCC(=O)NCc1cc2n(n1)CCN(C(=O)N(C)C)C2	none
COc1ccc(-n2ccn(CC(=O)Nc3cccc(F)c3)c2=O)cc1	none
Cn1ccnc1-c1ccc(N2CC[C@@]3(O)CCN(S(C)(=O)=O)C[C@H]3C2)nn1	KDM5B inh 31.6µM
Cc1oc(-c2nc(C#N)c(N3CCCCCC3)o2)cc1S(=O)(=O)N1CCOCC1	none
O=C1NC2(CCCN(Cc3ccc(F)cc3)C2)Oc2ccccc21 (stereo not given)	none
Cc1cn2nc(C(=O)NCC3CCCCC3)cc2c(=O)[nH]1	none
COc1ccc(C)cc1NC(=O)N1CCN(C)C2(CCC(=O)N(C)CC2)C1 (stereo not given)	none
COc1ccc(-c2nccc3c(=O)cc(N4CCOCC4)oc23)cc1OC	none
Cc1ccc(C)c(NC(=O)Cc2c[nH]c3ccccc23)c1	none
CN(C)S(=O)(=O)c1cc(C(=O)NCc2coc(-c3cccs3)n2)ccc1Cl	none
CCCCn1c(CCC(=O)Nc2ccccc2C)nc2c1c(=O)[nH]c(=O)n2CCC	none
COc1cc(C(=O)NC2CCN(c3cc(-c4cccs4)[nH]n3)CC2)cc(OC)c1OC	none
Cc1ccc(-c2cn3c(n2)CO[C@@H](CNS(C)(=O)=O)C3)cc1	KDM5B inh 40µM
CC(C)c1ccc2oc(=O)cc(CN3CCC4(CC3)OCCO4)c2c1	none
Cc1nc(CCNC(=O)CCC2CCCC2)no1	none
CN(C)c1ccc(CC(=O)N2CC[C@@](C)(O)[C@@H](O)C2)cc1	none
COc1ccc(Cc2nc3nccc(-c4cccs4)n3n2)cc1	none
COC(=O)CNC(=O)c1cc(C(C)(C)C)nc2c1cnn2C	KDM5B inh 89µM
O=C(c1ccccc1Br)N1CCC(CN2CCOCC2)CC1	none
CS(=O)(=O)c1ccc(Cl)c(C(=O)OCC(=O)c2ccc3c(c2)NC(=O)CO3)c1	none
CN1Cc2c(cc(N3CCOCC3)nc2-c2cnn(C)c2)C1=O	KDM5B inh 40µM
COc1ccc(CNC(=O)CN2CCC(c3nc4ccccc4s3)CC2)cc1	none
Cc1nc(N(C)C)ncc1C(=O)N1CCN(c2ccccc2C#N)CC1	KDM5B inh 28.2µM
Cc1cc(N2C(=O)C(=O)/C(=C(/O)c3ccc(Br)cc3)C2c2cccc(O)c2)no1 (stereo not given)	none
Cc1ccc(O)c(NC(=O)c2cc(-c3ccccn3)nc3ccccc23)c1	none
CN1CCC(Cn2ccc3c(N4CCOCC4)nc(-c4ccc5cn[nH]c5c4)cc32)CC1	KDM5B inh 35.5µM
NCC1(Nc2ccccc2)CCCCC1	none
COc1ccc(Cc2nnc3n2N(C(C)=O)C(c2ccccc2)=C(C(C)=O)S3)cc1	none
O=C(CCCc1c[nH]c2ccccc12)N1CCCC1CN1CCCC1 (stereo not given)	none
COc1ccc(NC(=O)Cn2c(N(C)Cc3ccccc3)nc(C)cc2=O)cc1	none
COCCNC(=O)CCc1c(C)nn(-c2ccc(OC)cc2)c1Oc1ccccc1F	none
Cc1ccccc1C(=O)N1CCCN(c2nnc3ccc(Cl)cn23)CC1	KDM5B inh 25µM
O=C1CC(c2ccccc2)N(C(=O)CC2CCCC2)CCCCCCN1 (stereo not given)	none
O=C(COc1cccc(-n2cnnn2)c1)N1CCN(S(=O)(=O)c2ccccc2F)CC1	none
CCOc1ccccc1CNC(=O)c1cc(C)nc2c(C)cccc12	none
Cc1ccc(NC(=O)N2CCc3c(C(=O)NC(C)C)cccc32)cc1	none
Cc1cccc(C(=O)NC(C)C2CCCO2)c1 (stereo not given)	none
CC(C)(C)n1cnc2c(N3CC4CCC(C3)N4CC(F)(F)F)ncnc21	none
COc1ccc(-c2nnc(SCc3cn4cccc(C)c4n3)o2)cc1OC	none
Cc1ccc(Cn2c(Oc3ccc(F)cc3)nc3c2c(=O)n(C)c(=O)n3C)cc1	none
O=C(OCc1ccc(Cl)cc1)c1ccc(CN2CCCC2=O)cc1	none
CS(=O)(=O)N1CCC(Nc2nc3ccccc3o2)CC1	none
COc1ncccc1C(=O)N1CCc2c(nc(-c3cccnc3)[nH]c2=O)C1	none
Cc1cc(C)c(NC(=O)CSc2nc3c(c(=O)[nH]2)CCCC3)c(C)c1	none
CN(CC(=O)Nc1ccccc1Br)C(=O)CCc1ncc(-c2ccc(F)cc2)o1	none
